# NOMO-1 viab: STK33 inhibitor candidate reducing NOMO-1 cell viability | NOMO-1 AML viability, CellTiter-Glo luminescence, 72 h | inhibition, % (no concentration beside the values) | 7.5% of 37,000 active | AID 2330; in the data active = inhibition above about 80%
# PD-1 reverse act: activators reversing PD-1 mediated T-cell inhibition | primary human CD4 T cells, PD-L1 beads, CellTiter-Glo 96 h | activation, % (concentration not given with the values) | 29,000 tested, under 10 active | AID 2316; call rule not given here;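 also: 0% = median vehicle wells and 100% = positive control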
# MITF inhib: inhibitors of MITF. inhibition, % (no concentration beside the values). AID 2240. TRPM1 promoter luciferase, luminescence, 24 h. 0.28% of 37,000 active; in the data active = inhibition above about 85%;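 also: human melanocyte line stably carrying TRPM1 promoter luciferase reporter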
# YB-1 expr inh: YB-1 expression inhibition; delta delta Cp (YB-1 minus CDIP) (test concentration not listed); AID 434959; 0.37% of 30,000 active; U2OS, qRT-PCR YB-1 vs CDIP delta delta Cp, 16 h; stronger effect = higher value; zero = DMSO, each unit about twofold;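 active = delta delta Cp rounded down to an integer at or above 3, about 3 SD of DMSO wells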;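 also: higher means less YB-1 transcript or more CDIP transcript relative to DMSO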
# Shh pathway inh: blocks Sonic Hedgehog signaling; 2.1% of 22,000 active; inhibition, % (test concentration not listed); AID 2313; Shh-LIGHT2 Gli-luciferase reporter, 30 h;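 active = mean inhibition across valid replicates above about 65%, limit read from the data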;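 also: pathway switched on by Shh-conditioned medium diluted 1 in 25 in low serum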
# An asterisk follows results filed as active; · = not tested or not shown. Only some compounds are listed: those with a hit (about 7.4% of all), similar ones and a draw of the others.
SMILES,NOMO-1 viab,PD-1 reverse act,MITF inhib,YB-1 expr inh,Shh pathway inh
O=C1NC(=O)C(=Cc2cn(Cc3ccccc3)c3ccccc23)C(=O)N1,126*,-2,-1,-0.37,-8
CC(=O)OC[C@]12C[C@H](O)C(C)=C[C@H]1O[C@@H]1[C@H](O)[C@@H](OC(C)=O)[C@@]2(C)[C@]12CO2,123*,-5,90*,1.2,96*
Cc1ccc(NC(=O)c2cccc(OC(=O)N(C)c3ccccc3)c2)cc1C,20,-1,5,0.2,76*
CC(=O)Nc1ccc(Cc2ccc(NC(C)=O)cc2)cc1,25,-1,-11,-1.7,-39
CCN1C[C@]2(COC)[C@H](O)C[C@H](OC)[C@@]34[C@@H]5C[C@]6(O)[C@H](OC(=O)c7ccccc7)[C@@H]5[C@@](OC(C)=O)(C([C@H](OC)[C@H]23)[C@@H]14)[C@@H](O)[C@@H]6OC,29,4,10,0.21,22
COc1ccccc1OCCCn1cc(C(=O)C(C)(C)C)c2ccccc21,37,-2,13,·,·
C[C@@H]1CC([C@H](O)CC2CC(=O)NC(=O)C2)C(=O)[C@@H](C)C1 (stereo not given in full),141*,-8,55,-0.021,68*
COc1ccc(CC2C(=O)OCC2Cc2ccc3c(c2)OCO3)cc1OC (stereo not given),8,2,7,-0.52,12
C[C@H]1CN([C@@H](C)CO)C(=O)CCCn2nncc2CO[C@@H]1CN(C)C(=O)Oc1ccc2ccccc2c1,·,·,·,0.18,·
C=C1[C@@H](C)[C@H]2[C@H](Cc3ccccc3)NC(=O)[C@]23OC(=O)/C=C\[C@H](O)CCC[C@@H](C)C/C=C/[C@H]3[C@@H]1O,120*,-13,21,0.46,65*
Cc1ccc(S(=O)(=O)N2CCCCC2)cc1C(=O)Oc1cccc2cccnc12,116*,1,-28,-0.43,-14
N#CC(C#N)=Cc1ccc(O)cc1,87*,-2,-3,-1.1,57
C[C@@]1(C(=O)O)CC[C@]2(C)CC[C@]3(C)C4=CC(=O)c5cc(O)c(O)cc5[C@]4(C)CC[C@@]3(C)[C@@H]2C1,76,1,54,0.15,14
C[C@@H]1CN([C@@H](C)CO)C(=O)CCCn2cc(nn2)CO[C@@H]1CN(C)C(=O)Oc1cccc2ccccc12,·,·,·,-0.94,·
C=CCN1CCc2cccc3c2[C@H]1Cc1ccc(O)c(O)c1-3,114*,·,-9,-0.076,-17
COc1ccc2c3c4n(c2c1)[C@@H](C=C(C)C)OOC(C)(C)C[C@@H]4N1C(=O)[C@@H]2CCCN2C(=O)[C@]1(O)[C@H]3OCC=C(C)C,56,-1,30,-0.78,12
COc1cc2c(c(OC)c1OC)-c1cc3c(cc1[C@H](OC(C)=O)[C@H]1COC(=O)[C@@H]1C2)OCO3,107*,-9,26,-0.4,83*
CC12CCC3C(CC=C4CC(O)CCC43CO)C1CCC2OC(=O)c1ccccc1 (stereo not given),66,0,16,0.055,7
CC1=CC2OC3[C@H](O)C[C@@](C)([C@]34CO4)[C@@]2(CO)[C@H](O)C1=O (stereo not given in full),123*,-8,72,-0.12,40
CN[C@@H]1C[C@@]2(C)O[C@@H]([C@@H]1OC)n1c3ccccc3c3c4c(c5c6ccccc6n2c5c31)C(=O)NC4,114*,·,101*,-0.37,103*
COc1ccc(C(=O)N2CCCC2=O)cc1,3,1,-30,0.43,7
OC[C@H]1O[C@@H](n2cnc3cc(Cl)c(Cl)cc32)C(O)[C@H]1O (stereo not given in full),87*,4,-22,0.15,39
Cc1ccc(N2C(=O)NC(=O)C(CCc3ccccn3)(Cc3cccs3)C2=O)cc1 (stereo not given),16,·,0,·,·
N#Cc1nn(-c2c(Cl)cc(C(F)(F)F)cc2Cl)c(N)c1S(=O)C(F)(F)F (stereo not given),33,·,51,0.18,31
CN1C2C[C@H](OC(=O)[C@H](CO)c3ccccc3)C[C@H]1[C@@H](O)C2,-3,·,-14,0.03,12
SMILES,NOMO-1 viab,PD-1 reverse act,MITF inhib,YB-1 expr inh,Shh pathway inh
C[C@@H]1C[C@@H]([C@H](O)CC2CC(=O)NC(=O)C2)C(=O)[C@@H](C)C1,114*,·,72,-0.55,50
C[C@]12CCC(=O)C=C1C=CC1C2CC[C@@]2(C)C1CC[C@@]2(O)CCC(=O)O (stereo not given in full),17,·,1,0.3,-38
CC(C)[C@H]1C(=O)O[C@H](C(C)C)C(=O)N(C)[C@@H](C(C)C)C(=O)O[C@H](C(C)C)C(=O)N(C)[C@@H](C(C)C)C(=O)O[C@H](C(C)C)C(=O)N1C,119*,0,75,-0.19,22
C/C=C(/C)C(=O)O[C@H]1C(C)=C2[C@H]([C@@H]1OC(=O)CCCCC)[C@@](C)(OC(C)=O)C[C@H](OC(=O)CCC)[C@@]1(O)[C@H]2OC(=O)[C@@]1(C)O,99*,-42,69,·,105*
CC(C)(C)c1cc(C=C(C#N)C#N)cc(Br)c1O,57,0,78,0.67,88*
CC12CN3CN(C1)CC(c1ccccc1)(C3)C2=O,-9,0,12,0.084,10
COc1ccc(OC(=O)N(C)C[C@@H]2OCc3cnnn3CCCC(=O)N([C@@H](C)CO)C[C@@H]2C)cc1,·,·,·,-0.49,·
C/C=C1/CN2C3CC1C(CO)C2Cc1c3[nH]c2ccc(OC)cc12 (stereo not given),·,·,·,0.11,-8
CCC(=O)O[C@H]1CCC2C3CCC4=CC(=O)CC[C@]4(C)C3CC[C@@]21C (stereo not given in full),5,·,-3,-0.028,-3
CC[C@@]1(O)C(=O)OCc2c1cc1n(c2=O)Cc2cc3c(O)cccc3nc2-1,119*,·,66,1.4,68*
C[C@@H]1CN([C@H](C)CO)C(=O)CCCn2nncc2CO[C@H]1CN(C)C(=O)Oc1ccc2ccccc2c1,·,·,·,-0.73,·
CCC(C)(O)C(=O)O[C@H]1C(=O)O[C@@H]2C[C@H]3C(C)=CC(=O)[C@@H](O)[C@]3(C)[C@H]3[C@@]4(O)OC[C@]32[C@@H]1[C@@H](C)[C@H]4O (stereo not given in full),124*,-7,92*,0.74,67*
C[C@@H]1O[C@@H](O[C@@H]2C=C3CCC4C(CC[C@]5(C)[C@@H](c6ccc(=O)oc6)CC[C@]45O)[C@@]3(C)CC2)[C@H](O)[C@H](O)[C@H]1O (stereo not given in full),120*,·,42,-1.4,-21
CCn1cnc2c(Nc3cccc(Cl)c3)nc(N[C@@H]3CCCC[C@@H]3N)nc21,100*,3,51,-0.6,73*
CNc1ccc2oc(C[C@@H]3OC4(CC[C@@H]3C)O[C@H](C(C)C(=O)c3ccc[nH]3)[C@H](C)C[C@H]4C)nc2c1C(=O)O (stereo not given in full),120*,·,105*,-0.00083,104*

# Source: PubChem (Broad Institute)
